The panel holds about 79,000 compounds, 15% with a hit somewhere; the sample as a whole holds those more often. Calls of active or inactive are those of the source. No stated cut-off is given here; in the data, active means growth inhibition above about 70%; inactive means the rest.
Assays:
[1] = NCI Yeast Anticancer Drug Screen. Data for the sgs1 strain (AID 173);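 further: 0% = growth of vehicle-only control cultures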; settings: S. cerevisiae sgs1 mutant, hits give high values
Outline: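 Yeast mutant strains carrying defined defects in DNA damage repair or cell cycle control were exposed to test compounds. Growth inhibition was scored against vehicle-treated controls.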

[2] = NCI Yeast Anticancer Drug Screen. Data for the mlh1 rad18 strain (AID 175); settings: S. cerevisiae mlh1 rad18 strain growth inhibition, hits give high values
Outline: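 Growth inhibition of the yeast strain was measured after compound exposure and expressed relative to vehicle-treated controls. The strain carries defined defects in DNA damage repair.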

[3] = NCI Yeast Anticancer Drug Screen. Data for the rad18 strain (AID 177); settings: S. cerevisiae rad18 mutant growth inhibition, hits give high values
Outline: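 Yeast carrying a defined DNA damage repair alteration were exposed to compounds. Growth inhibition was expressed relative to vehicle-treated controls.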

[4] = NCI Yeast Anticancer Drug Screen. Data for the rad52 strain (AID 147);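 further: 0% = growth of vehicle-treated control cultures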; settings: S. cerevisiae rad52 mutant growth inhibition, hits give high values
Outline: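 Yeast strain carrying a DNA damage repair alteration was exposed to test compounds. Growth inhibition was measured relative to vehicle-treated controls.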

[5] = NCI Yeast Anticancer Drug Screen. Data for the wt1 strain (AID 149);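 further: 0% = growth of vehicle-treated wt1 cultures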; settings: S. cerevisiae wt1 strain (SPY 50644) growth inhibition, hits give high values
Outline: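 Using yeast strain wt1, compound-induced growth inhibition was determined against vehicle-treated cultures.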

[6] = NCI Yeast Anticancer Drug Screen. Data for the rad50EPP+ strain (AID 151);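 further: 0% = growth of vehicle-treated control cultures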; settings: S. cerevisiae rad50 mutant strain, hits give high values
Outline: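 Yeast strain carrying rad50 alteration (rad50EPP+) exposed to compounds; growth inhibition measured relative to vehicle-treated controls.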

[7] = NCI Yeast Anticancer Drug Screen. Data for the rad50 strain (AID 155);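 further: 0% = growth of vehicle-only cultures of the same strain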; settings: S. cerevisiae rad50 strain growth inhibition, hits give high values
Outline: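 Relative growth inhibition (compound vs vehicle) was measured in yeast with a defined repair-gene alteration.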

[8] = NCI Yeast Anticancer Drug Screen. Data for the mec2-1 strain (AID 157); settings: S. cerevisiae mec2-1 strain, hits give high values
Outline: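 mec2-1 yeast strain, carrying an alteration in DNA damage repair or cell cycle control, was exposed to compounds; growth inhibition was measured relative to vehicle-treated controls.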

[9] = NCI Yeast Anticancer Drug Screen. Data for the rad14 strain (AID 159);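 further: 0% = growth of vehicle-treated control cultures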; settings: S. cerevisiae rad14 strain growth inhibition, hits give high values
Outline: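 Screen for anticancer potential: a yeast strain altered in DNA damage repair is grown with compound, and reduced growth is quantified against vehicle controls.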

[10] = NCI Yeast Anticancer Drug Screen. Data for the sgs1 mgt1 strain (AID 161);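 further: 0% = growth of cultures given vehicle only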; settings: S. cerevisiae sgs1 mgt1 strain, hits give high values
Outline: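 This yeast growth screen uses a strain with defined DNA-repair lesions; compound-treated growth is compared with vehicle-treated growth.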

[11] = NCI Yeast Anticancer Drug Screen. Data for the CLN2oe strain (AID 163);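 further: 0% = growth of vehicle-only control cultures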; settings: S. cerevisiae CLN2oe strain, hits give high values
Outline: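 Yeast cells carrying a defined cell-cycle control alteration were exposed to test compounds. Growth inhibition was scored against vehicle-treated control cultures.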

[12] = NCI Yeast Anticancer Drug Screen. Data for the cln2 rad14 strain (AID 165);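 further: 0% = growth equal to vehicle treated cultures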; settings: S. cerevisiae cln2 rad14 strain, hits give high values
Outline: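 Yeast carrying cln2 and rad14 alterations (cell cycle control and DNA damage repair) were exposed to compounds. Growth inhibition was measured against vehicle-treated controls.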

[13] = NCI Yeast Anticancer Drug Screen. Data for the bub3 strain (AID 167); settings: S. cerevisiae bub3 mutant strain, hits give high values
Outline: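 Screening used yeast with an engineered genetic alteration affecting cell cycle control. Compound-exposed cultures were compared with vehicle cultures, and reduced growth was taken as inhibition.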

[14] = NCI Yeast Anticancer Drug Screen. Data for the wt2 strain (AID 169);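 further: 0% = growth of vehicle-treated yeast cultures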; settings: S. cerevisiae wt2 strain growth inhibition, hits give high values
Outline: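 Yeast cells were exposed to test compounds, and growth inhibition was measured relative to vehicle-treated controls.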

[15] = NCI Yeast Anticancer Drug Screen. Data for the mlh1 strain (AID 171);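 further: 0% = growth of vehicle-treated control cultures of the same strain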; settings: S. cerevisiae mlh1 strain growth inhibition, hits give high values
Outline: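 Yeast carrying a defined genetic alteration in DNA damage repair or cell cycle control were exposed to test compounds. Growth inhibition was measured relative to vehicle-treated controls.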

[16] = at 5.0 µM (retest, dose inferred, filed as 0.5)
[17] = at 50.0 µM (retest, dose inferred, filed as 5.0)

Measured: growth inhibition

Cc1ccc2occ/c(=N\Nc3ccccc3)c2c1
inactive: [1]; at 1.2 µM -1% | [1]; at 3.7 µM -4% | [1]; at 11.0 µM 4% | [1]; at 33.0 µM 53% | [1]; at 100.0 µM 57% | [2]; [16] -5% | [2]; [17] 52% | [2]; at 50.0 µM 68.3% | [3]; at 1.2 µM -2% | [3]; at 3.7 µM -1% | [3]; at 11.0 µM 7% | [3]; at 33.0 µM 62% | [3]; at 100.0 µM 64%

S=c1[nH]nc(-c2ccc(Cl)cc2)s1
active: [4]; at 33.0 µM 93% | [4]; at 100.0 µM 97% | [5]; at 33.0 µM 78% | [5]; at 100.0 µM 96% | [6]; at 100.0 µM 81% | [7]; [16] 73% | [7]; at 33.0 µM 90% | [7]; [17] 99% | [7]; at 50.0 µM 87.2% | [7]; at 100.0 µM 95% | [8]; [16] 72% | [8]; at 33.0 µM 71% | [8]; [17] 99% | [8]; at 50.0 µM 87.8% | [8]; at 100.0 µM 96% | [9]; at 33.0 µM 92% | [9]; at 100.0 µM 97% | [10]; [17] 97% | [11]; at 100.0 µM 95% | [12]; [17] 97% | [13]; at 33.0 µM 81% | [13]; [17] 96% | [13]; at 100.0 µM 96% | [14]; at 100.0 µM 96% | [15]; at 100.0 µM 96% | [1]; at 100.0 µM 94% | [2]; [16] 80% | [2]; [17] 99% | [2]; at 50.0 µM 86% | [3]; at 33.0 µM 92% | [3]; at 100.0 µM 96%
inactive: [4]; at 1.2 µM 16% | [4]; at 3.7 µM 7% | [4]; at 11.0 µM 23% | [5]; at 1.2 µM -18% | [5]; at 3.7 µM -21% | [5]; at 11.0 µM -25% | [6]; at 1.2 µM -1% | [6]; at 3.7 µM -1% | [6]; at 11.0 µM -9% | [6]; at 33.0 µM 31% | [7]; at 1.2 µM -6% | [7]; at 3.7 µM -7% | [7]; at 11.0 µM 21% | [8]; at 1.2 µM 1% | [8]; at 3.7 µM 12% | [8]; at 11.0 µM -15% | [9]; at 1.2 µM -24% | [9]; at 3.7 µM -18% | [9]; at 11.0 µM -16% | [10]; [16] -8% | [11]; at 1.2 µM 6% | [11]; at 3.7 µM 12% | [11]; at 11.0 µM -10% | [11]; at 33.0 µM 55% | [12]; [16] 52% | [13]; at 1.2 µM 23% | [13]; at 3.7 µM 24% | [13]; [16] 27% | [13]; at 11.0 µM 16% | [14]; at 1.2 µM -28% | [14]; at 3.7 µM -21% | [14]; at 11.0 µM -28% | [14]; at 33.0 µM 69% | [15]; at 1.2 µM -16% | [15]; at 3.7 µM -17% | [15]; at 11.0 µM -8% | [15]; at 33.0 µM 67% | [1]; at 1.2 µM -13% | [1]; at 3.7 µM -13% | [1]; at 11.0 µM -16% | [1]; at 33.0 µM 64% | [3]; at 1.2 µM -15% | [3]; at 3.7 µM -6% | [3]; at 11.0 µM 21%

CC1OC(OC2CCCc3c(O)c4c(c(O)c32)C(=O)c2ccccc2C4=O)CC(N)C1O (stereo unspecified)
inactive: [4]; at 1.2 µM 3% | [4]; at 3.7 µM 46% | [5]; at 1.2 µM 1% | [5]; at 3.7 µM 12% | [5]; at 11.0 µM 35% | [6]; at 1.2 µM 10% | [6]; at 3.7 µM 30% | [7]; at 1.2 µM -49% | [7]; at 3.7 µM 41% | [7]; [16] 60% | [8]; at 1.2 µM 0% | [8]; at 3.7 µM -2% | [8]; [16] 8% | [8]; at 11.0 µM 4% | [8]; at 50.0 µM 53% | [9]; at 1.2 µM 2% | [9]; at 3.7 µM 12% | [9]; at 11.0 µM 55% | [10]; [16] 14% | [11]; at 1.2 µM 2% | [11]; at 3.7 µM -1% | [11]; at 11.0 µM 2% | [12]; [16] -3% | [12]; at 50.0 µM 43.9% | [13]; at 1.2 µM -4% | [13]; at 3.7 µM -5% | [13]; [16] 2% | [13]; at 11.0 µM -7% | [13]; at 50.0 µM 52.8% | [1]; at 1.2 µM -12% | [1]; at 3.7 µM -7% | [1]; at 11.0 µM 34% | [2]; [16] 12% | [2]; at 50.0 µM 66.2% | [3]; at 1.2 µM -8% | [3]; at 3.7 µM 0% | [3]; at 11.0 µM 8%
active: [4]; at 11.0 µM 94% | [4]; at 33.0 µM 98% | [4]; at 100.0 µM 99% | [5]; at 33.0 µM 92% | [5]; at 100.0 µM 99% | [6]; at 11.0 µM 73% | [6]; at 33.0 µM 97% | [6]; at 100.0 µM 98% | [7]; at 11.0 µM 95% | [7]; at 33.0 µM 99% | [7]; [17] 98% | [7]; at 50.0 µM 80.7% | [7]; at 100.0 µM 98% | [8]; at 33.0 µM 82% | [8]; [17] 99% | [8]; at 100.0 µM 99% | [9]; at 33.0 µM 99% | [9]; at 100.0 µM 99% | [10]; [17] 98% | [10]; at 50.0 µM 70.5% | [11]; at 33.0 µM 84% | [11]; at 100.0 µM 98% | [12]; [17] 98% | [13]; at 33.0 µM 89% | [13]; [17] 98% | [13]; at 100.0 µM 98% | [1]; at 33.0 µM 97% | [1]; at 100.0 µM 99% | [2]; [17] 99% | [3]; at 33.0 µM 90% | [3]; at 100.0 µM 99%

Reference: PubChem BioAssay (NCI)
